mHTT CaM bind = disrupts binding of mutant huntingtin to calmodulin; P42858; AlphaScreen His-mHTT/GST-CaM binding, luminescence; AID 1671202; 190,000 compounds, 3.6% hits; inhibition, % at 15 µM;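 further: 0% = both proteins with DMSO and 100% = one protein alone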
Pf apPOL inh = Pf-apPOL DNA polymerase inhibition; Recombinant Pf-apPOL, molecular beacon fluorescence, 1.5 h; inhibition, % at 10 µM; 210,000 compounds, 0.25% hits; AID 1794808
Numbers without * were called inactive; nt = not tested or not shown. An excerpt weighted towards active compounds, which were near 3.6% of everything screened. No stated cut-off is given here; in the data, active means inhibition above about 50%; inactive means the rest.

SMILES	mHTT CaM bind	Pf apPOL inh
CCn1c(-c2cc(NC(=O)C3CC3)n[nH]2)cc2cc(OC)ccc21	8	-4
CN(C)Cc1c(O)ccc2c1OC(=Cc1cccnc1)C2=O	1	-8
CC(C)n1cc(C2=CCN(C(=O)Nc3ccc4c(c3)OCCO4)CC2)c2cccnc21	61*	-5
COc1ccc(Nc2nc(-c3sc(C)nc3C)cs2)cc1	52*	-4
CC(C)C(=O)NC1CCc2[nH]c3ccc(Br)cc3c2C1 (stereo not drawn)	53*	-9
CCN(CC)c1ccc(/C=C(\C#N)c2[nH]nc(N)c2C#N)c(OC)c1	60*	0
Cn1ncc(N2CCCC(C(=O)N3CCCN(c4ncccn4)CC3)C2)cc1=O (stereo not drawn)	1	-2
CC(CCc1ccccc1)Nc1nc(Cl)nc(NCCN2CCOCC2)n1 (stereo not drawn)	62*	2
COCCn1c(=N)c(C(=O)NCC2CCCO2)cc2c(=O)n3cccc(C)c3nc21 (stereo not drawn)	-1	-3
CN(C)c1ccc(Nc2nc(-c3ccc(Cl)c(Cl)c3)cs2)cc1	82*	-1
O=C(NC1CC1)c1ccc(OCC2CCCN(C(=O)Cc3ccc(F)cc3)C2)cc1 (stereo not drawn)	20	2
Cc1ccc2[nH]cc(CCN3CC(C(=O)Nc4cccc(Cl)c4C)CC3=O)c2c1 (stereo not drawn)	56*	-2
COc1ccccc1N1CCN(C(=O)c2ccncc2)CC1	-7	-3
O=C1Nc2ccccc2C12NN=C(c1ccccc1O)S2 (stereo not drawn)	100*	-1
Cn1nc(C(=O)NCc2ccc(Cl)cc2)c2c1CCN(C(=O)c1ccc(F)cc1)C2	-10	4
COc1ccc(C(=O)N2CCCCC2c2nncn2CC2CC2)cc1F (stereo not drawn)	-4	0
CN(C)c1ncncc1N1CCC(C(=O)N2CCC(Cc3ccccc3)CC2)CC1	50*	-4
CCc1ccc(NC(=O)c2c(C)sc3c(=O)n(C(C)C)cnc23)cc1	-4	0
CSc1nnc2c(n1)OC(c1cccc(Br)c1)N(C(C)=O)c1ccccc1-2 (stereo not drawn)	19	-4
CCOc1ccc(-n2nc(C(=O)Nc3cc([N+](=O)[O-])ccc3OC)c3ccccc3c2=O)cc1	3	1
CCCCc1c(C)c(C#N)c2nc3ccccc3n2c1NCCN1CCOCC1	-8	2
COc1cc2c(c([N+](=O)[O-])c1)NC(c1ccc(Br)cc1)C1CC=CC21 (stereo not drawn)	24	-1
COc1ccc(Cn2c(Oc3ccccc3)nc3c2c(=O)n(C)c(=O)n3C)cc1	-6	1
CN1CCN(c2ncncc2N2CCC(C(=O)N(C)Cc3ccccc3)CC2)CC1	25	-2
O=C(c1cccc(Cl)c1)N1CCN(c2ccccc2)CC1	0	-6
SMILES	mHTT CaM bind	Pf apPOL inh
COc1cccc(NC2=C(n3nnc4ccccc43)C(=O)c3ccccc3C2=O)c1	8	-1
O=C1CC(c2cccs2)Cc2c1cnn2-c1ccc(F)cc1 (stereo not drawn)	-8	-2
Cc1ccc([N+](=O)[O-])cc1NC(=O)C1(c2ccccc2)CCOCC1	-2	-16
Cc1ccc(NC(=O)c2cc(N3C(=O)C=CC3=O)ccc2Cl)cc1C	92*	-4
COC(=O)C1CN(CCc2ccccc2)CCS(=O)(=O)N1Cc1ccccc1 (stereo not drawn)	12	-3
COCC(=O)N1CCN(Cc2noc3ccccc23)CC1	-5	0
Cc1cccc(NC(=O)N2CCCC2C(N)=O)c1 (stereo not drawn)	-4	1
Cc1ccc(C(=O)Sc2n[nH]c(=O)[nH]c2=O)cc1	98*	12
CC(C)Cn1cc(C(=O)O)c2c([nH]c3ccccc32)c1=O	-4	-3
Cc1cc(C)c2ccc(NN)nc2c1O	85*	-6
CCSc1nnc(NC(=O)c2sc3ccccc3c2Cl)s1	-4	0
CCOc1ccccc1NC(=O)c1c(NCc2ccncc2)sc2c1CCC2	29	-21
OC(CNCCOc1ccccc1)Cn1c2ccccc2c2ccccc21 (stereo not drawn)	85*	nt
CC(C)CC1C(=O)N(Cc2cn(Cc3ccco3)nn2)CCS(=O)(=O)N1Cc1ccc(-c2ccc(Cl)cc2)cc1 (stereo not drawn)	40	-9
CN(CCCNC(=O)C1CCN(c2ccncc2)CC1)c1ccccc1	17	-8
Cc1ccnc(NC(c2ccsc2)c2ccc3cccnc3c2O)c1 (stereo not drawn)	100*	-1
CCCCC(=O)Nc1c2c(nn1-c1cccc(C)c1C)CS(=O)C2 (stereo not drawn)	-3	-1
COc1ccccc1C(=O)N1CCN(c2ccc([N+](=O)[O-])c(N3CCCCC3)c2)CC1	53*	-8
Cc1ccc(N2CCN(C(=O)c3nnn4c3COC(c3ccc(F)cc3)C4)CC2)cc1 (stereo not drawn)	4	-2
O=C(Cn1ccc2ccccc21)N1CCN(c2ccc(-c3ccccn3)nn2)CC1	45	0
